Measurements from ChEMBL document CHEMBL3988442, “University of Dundee, Small-Polar-MMV Screening Library” (2021).
Screen size: about 48,000 compounds; about 13,000 (27%) showed an effect of 50% or more. Some of the results follow.

These compounds were tested on Wolbachia pipientis (assay: Anti-Wolbachia Cell-Based Screen). Conditions: 5 µM.
Type: functional
Set-up: scale not given: in the data most compounds retested in dose-response had high values

Going from `Cc1csc(CCNc2ccc(C#N)cc2F)n1` to `CNS(=O)(=O)Cc1cccc(CNc2ccc(C#N)cn2)c1`, the “Percent Effect” value rises from -5.881% to 5.411%.

First: CN(Cc1cc(-c2ccccc2)no1)CC1CCCN1c1cccnn1 (centres undefined)
Second: O=C(c1cccc2cccnc12)N1CCCN(c2cccnn2)CC1
The “Percent Effect” value of the first is lower: 1.009% for the first, 11.56% for the second.

Going from `CC(C)C1CN(C(=O)Nc2cnn(CC(F)F)c2)CCS1` (centres undefined) to `CC(C)CC1(C(=O)NCc2nncn2C2CC2)CCC1`, the “Percent Effect” value rises from -11.36% to -7.53%.

Compared with `CCNC(=O)[C@@H]1C[C@@H](n2cc(CC3CCCCC3)nn2)CN1`, `CCNC(=O)[C@@H]1C[C@H](n2cc(CC3CCCCC3)nn2)CN1` is higher in “Percent Effect” value: 1.299% for the first, 16.21% for the second.

Going from `CNC(=O)[C@@H]1C[C@H](n2cc(-c3ccc(CN4CC=CC4)cc3)nn2)CN1` to `CNC(=O)[C@@H]1C[C@@H](n2cc(-c3ccc(CN4CC=CC4)cc3)nn2)CN1`, the “Percent Effect” value rises from 109.2% to 109.8%.

First: CCNC(=O)[C@@H]1C[C@@H](n2cc(CN(CC)CC)nn2)CN1
Second: CCc1oc(C(=O)N2CC[C@H]3CC[C@@H](C2)N3)cc1CN(CC)CC
The “Percent Effect” value of the first is lower: -7.284% for the first, 112% for the second.

Going from `Cc1ncc(CN2CCC(n3cc(-c4ccc(F)cc4)nn3)CC2)cn1` to `CNc1nccnc1C1CN(Cc2ccc3[nH]ccc3c2)CCO1` (centres undefined), the “Percent Effect” value rises from 6.515% to 136.6%.

First: CCCS(=O)(=O)c1ccc(N2CCN(Cc3ccccc3)CC2)nn1
Second: OC(CN1CCN(Cc2nnc(C3CC3)o2)CC1)c1ccccc1 (centres undefined)
The “Percent Effect” value of the first is higher: 5.683% for the first, -2.421% for the second.

Compared with `CCOc1ccc(-c2ccnc(CC)n2)cc1C(=O)O`, `COc1ccc(CN(C)c2nccc(-c3cn(C)nc3C)n2)cc1` is lower in “Percent Effect” value: -9.54% for the first, -45.72% for the second.

First: Cc1nnc(NC(=O)NCc2ccc(OC3CCCC3)nc2)s1
Second: Cc1nnc(NC(=O)NCc2ccc(OC(C)C)nc2)s1
The “Percent Effect” value of the first is higher: 94.72% for the first, 85.37% for the second.

First: CC(C)Oc1ccc(CNC(=O)C2CCC(=O)N2)cn1 (centres undefined)
Second: O=C(NCc1ccc(OCC2CC2)nc1)Nc1c(F)cccc1F
The “Percent Effect” value of the first is higher: 3.42% for the first, -3.933% for the second.

First: COc1ccc(CNC(=O)NC2CCN(CC3CCCC3)CC2)cn1
Second: CCC(C(=O)NC1CCCCC1)n1cccc(OC)c1=O (centres undefined)
The “Percent Effect” value of the first is higher: 15.19% for the first, -2.043% for the second.

First: Cc1ccc(CNC(=O)Nc2nnc(C)s2)cn1
Second: Cc1nnc(SCC(=O)NCC(c2ccccc2Cl)N(C)C)s1 (centres undefined)
The “Percent Effect” value of the first is higher: 3.385% for the first, -0.8898% for the second.

Going from `CCOC1CCN(C(=O)c2csc(S(N)(=O)=O)c2)CC1` to `CCCOC1CCCN(C(=O)c2csc(S(N)(=O)=O)c2)C1` (centres undefined), the “Percent Effect” value falls from 18.04% to 6.923%.

First: Cc1nc(NCc2nncn2C2CC2)c2c(CC(C)C)csc2n1
Second: CCn1cnnc1CNc1nc(C)nc2scc(CC(C)C)c12
The “Percent Effect” value of the first is lower: 109.7% for the first, 122.4% for the second.

First: CCn1cnnc1CNC(=O)NC(C)C(C)C (centres undefined)
Second: CCC(NC(=O)NCc1nncn1CC)c1ccc(OC)cc1 (centres undefined)
The “Percent Effect” value of the first is higher: -4.455% for the first, -10.18% for the second.

Going from `COC(C)(C)CC(C)NCc1nncn1C1CCCCC1` (centres undefined) to `c1cnc(CC2COCCN(C3CCCCC3)C2)cn1` (centres undefined), the “Percent Effect” value rises from -17.97% to 106.9%.

Going from `Cc1nc(NCc2nnc(C)n2C)c2c(CC(C)C)csc2n1` to `Cc1c(NC(C)C(C)C)cccc1C(=O)NCc1nnc(C)n1C` (centres undefined), the “Percent Effect” value falls from 119.2% to 0.4576%.

Compared with `COc1ccc(S(=O)(=O)C(F)(F)F)cc1NC(=O)CSCC#N`, `CCNC(=O)CNS(=O)(=O)c1cc(Br)ccc1F` is lower in “Percent Effect” value: 5.684% for the first, -3.098% for the second.

Compared with `O=C(Cn1nc2c(cc1=O)CCCC2)NC(C(=O)O)c1ccccc1` (centres undefined), `O=C(Cn1nc2c(cc1=O)CCCC2)N[C@@H](C(=O)O)c1ccccc1` is lower in “Percent Effect” value: 110.7% for the first, 11.26% for the second.

First: O=C(Cn1nc2c(cc1=O)CCCC2)NC(Cc1ccccc1)C(=O)O (centres undefined)
Second: O=C(Cn1nc2c(cc1=O)CCCC2)N[C@@H](Cc1ccccc1)C(=O)O
The “Percent Effect” value of the first is higher: 101% for the first, 3.393% for the second.

Going from `CC(C)C(NC(=O)Cn1nc2c(cc1=O)CCCC2)C(=O)O` (centres undefined) to `O=C(Cn1nc2c(cc1=O)CSCC2)NC(Cc1ccccc1)C(=O)O` (centres undefined), the “Percent Effect” value falls from 113% to 28.51%.

First: O=c1cc2c(nn1CN1CCN(c3ccccc3)CC1)CCC2
Second: O=C1NCCN(Cc2ccccc2)C1CC(=O)N1CCc2n[nH]cc2C1 (centres undefined)
The “Percent Effect” value of the first is higher: 10.03% for the first, -21.59% for the second.

Compared with `CCCn1nc2c(cc1=O)CN(CC(=O)Nc1cc(C)no1)CC2`, `CC(C)c1cc(NC(=O)CN2CCc3nn(C)c(=O)cc3C2)on1` is higher in “Percent Effect” value: -28.4% for the first, -16.14% for the second.

Compared with `CCCc1cc(NCc2noc(COC)n2)n2nccc2n1`, `Cc1ccc(NC(=O)NC(C)(C)c2noc(C)n2)cc1` is lower in “Percent Effect” value: 6.33% for the first, -4.171% for the second.

Compared with `Cc1cccc(O[C@H]2COCCN(C3CCC3)C2)n1`, `c1cncc(O[C@H]2COCCN(C3CCC3)C2)c1` is lower in “Percent Effect” value: 0.8237% for the first, -11.18% for the second.

Going from `CN(C)c1ccc(CC2CCN(c3cnccn3)C2)nn1` (centres undefined) to `CN(C)c1ccc(CC2CCCN(c3cnccn3)C2)nn1` (centres undefined), the “Percent Effect” value falls from 129.7% to 93.08%.

First: CN(C)c1ccc(CC2CCN(c3cnccn3)CC2)nn1
Second: c1cnc(CC2CCN(c3cnccn3)CC2)cn1
The “Percent Effect” value of the first is lower: 90.64% for the first, 139.5% for the second.

First: Cc1occc1C(=O)N1CCC2(CC1)CN(Cc1nccs1)CCO2.O=C(O)C(F)(F)F
Second: Cc1ccc(F)c(OC2(C(=O)O)CCN(C(=O)N3CCCC3)CC2)c1
The “Percent Effect” value of the first is higher: -1.97% for the first, -14.67% for the second.

First: Cc1nnc(NCC2(c3ccc(Cl)cc3Cl)CCOCC2)c(C#N)c1C
Second: COc1ccc(-c2csc(N)c2C#N)cc1OC
The “Percent Effect” value of the first is higher: 25.06% for the first, -8.208% for the second.

Compared with `COCC1(CNC(=O)[C@@]23CNC[C@@H]2CN(C2CCCC2)C3)CC1`, `CCN(CC)Cc1cc(C(=O)N2CC[C@@]3(O)CCCC[C@H]3C2)c(C)o1` is higher in “Percent Effect” value: -67.22% for the first, -6.043% for the second.

Going from `O=C(O)c1cccc(CC2CCN(c3cnccn3)CC2)c1` to `Cc1nccc(CC2COCCN(c3cnccn3)C2)n1` (centres undefined), the “Percent Effect” value rises from -21.8% to 114.6%.

First: Cc1ccccc1CSc1nc(N)cc(N2CCOCC(CO)C2)n1 (centres undefined)
Second: Cl.O=C(O)CC1CN(Cc2ccccc2)CCO1 (centres undefined)
The “Percent Effect” value of the first is higher: 4.884% for the first, -7.682% for the second.

Compared with `Cc1noc(-c2ccnc(N3CCC(CN4CCOCC4)CC3)c2)n1`, `O=C1[C@H]2CN(c3cnccn3)C[C@H]2CN1CC1CC1` is lower in “Percent Effect” value: 3.253% for the first, -18.33% for the second.

First: O=C1NCCN(C(=O)CCN2CCCO2)C1c1cccc(F)c1 (centres undefined)
Second: CC(=O)c1c(F)cccc1N1CCC(C(N)=O)CC1
The “Percent Effect” value of the first is lower: -39.77% for the first, 16.85% for the second.

Going from `Cc1ccnc(NCCNC(=O)Cc2c(C)[nH]c3c(C)ccc(C)c23)c1` to `Cc1cnccc1CN(C)C(=O)c1cccc(CCC(C)(C)O)c1`, the “Percent Effect” value rises from -11.21% to 0.1694%.

Going from `Cc1ccc([C@@H]2CN(C(=O)c3cccnn3)C[C@H]2NC(=O)C2CC2)cc1` to `Cc1ccc(C(C(=O)NCCN2CCC(CO)CC2)N(C)C)cc1` (centres undefined), the “Percent Effect” value falls from 2.45% to 0.4619%.

First: Cc1ccc(C(C(=O)NC(C)(C)CN2CCCC2)N(C)C)cc1 (centres undefined)
Second: Cc1cccc(C(C(=O)NC(C)(C)CN2CCCC2)N(C)C)c1 (centres undefined)
The “Percent Effect” value of the first is lower: 96.39% for the first, 106.7% for the second.

First: Cc1cccc(C(C(=O)NC(C)(C)CN2CCOCC2)N(C)C)c1 (centres undefined)
Second: CCSCCNC(=O)C(c1cccc(C)c1)N(C)C (centres undefined)
The “Percent Effect” value of the first is higher: 112.8% for the first, -29.39% for the second.

First: Cc1ccc(C(C(=O)NCCN2CCCCCC2)N(C)C)cc1 (centres undefined)
Second: Cc1cccc(C(C(=O)NCC2(O)CCCCC2)N(C)C)c1 (centres undefined)
The “Percent Effect” value of the first is lower: -4.058% for the first, -2.512% for the second.

Compared with `Cc1cc(C)cc(C(C(=O)O)N(C)CCCN2CCOCC2)c1` (centres undefined), `COc1ccc(CN2CCOC[C@H](OCC(=O)N(C)C)C2)cc1` is lower in “Percent Effect” value: 10.88% for the first, -7.108% for the second.

Compared with `Cc1cccc(C(C(=O)NCCn2cccc2)N(C)C)c1` (centres undefined), `Cc1ncsc1CCN(C)C(=O)CN1C(=O)OC[C@@H]1c1ccccc1` is lower in “Percent Effect” value: -2.901% for the first, -3.352% for the second.

First: CN(C)S(=O)(=O)NCC1OCCc2cn(CC3CCOCC3)nc21 (centres undefined)
Second: CN(Cc1ccc(C(=O)NCC2COCCO2)c(=O)[nH]1)CC(C)(C)C (centres undefined)
The “Percent Effect” value of the first is higher: 2.181% for the first, -4.558% for the second.

Going from `CC(C)n1nc(CNc2ncccn2)c2c1CN(C1CCOCC1)CC2.O=C(O)C(F)(F)F` to `O=C(O)C(F)(F)F.O=C(O)C(F)(F)F.c1cc(C2CC2)n2cnc(C3CN(Cc4ccncc4)CCO3)c2c1` (centres undefined), the “Percent Effect” value rises from 3.818% to 5.365%.

First: COC(=O)[C@H]1C[C@@H](O)CCN1S(=O)(=O)c1c(C)cc(OC)c(C)c1C
Second: CCc1ccc(C(=O)N2CCC(N(C)C(=O)OC(C)(C)C)C2)o1 (centres undefined)
The “Percent Effect” value of the first is lower: -13.15% for the first, 8.552% for the second.

First: COc1ccc(-c2c(C(C)C)nn3c(=N)c(C#N)n[nH]c23)cc1
Second: COc1ccc(-c2c(C)nn3c(=N)c(C#N)n[nH]c23)cc1
The “Percent Effect” value of the first is higher: 89.55% for the first, 88.05% for the second.

Compared with `COc1ccc(-c2c(C)nn3c(=N)c(C#N)n[nH]c23)cc1OC`, `CCc1nn2c(=N)c(C#N)n[nH]c2c1-c1ccc(OC)cc1` is lower in “Percent Effect” value: 107.4% for the first, 103% for the second.

First: CCN(C)C[C@H]1CC[C@@H](Cc2ccc3c(cnn3C)c2)O1
Second: CCc1oc(C(=O)N2CCC(N(CC)C(C)=O)C2)cc1CN(CC)CC (centres undefined)
The “Percent Effect” value of the first is lower: -8.878% for the first, 93.17% for the second.

Compared with `CCS(=O)(=O)c1ccc(NCc2csc(C(C)C)n2)cc1`, `CNc1nccnc1C1CN(Cc2ccc(OCC(=O)O)cc2)CCO1` (centres undefined) is higher in “Percent Effect” value: 5.353% for the first, 142.7% for the second.

First: O=C(COc1cccnc1)N1CCOC(C(F)(F)F)C1 (centres undefined)
Second: Nc1nccnc1C1CN(C(=O)COc2cccnc2)CCO1 (centres undefined)
The “Percent Effect” value of the first is lower: -4.014% for the first, 107.6% for the second.

First: Nc1nccnc1C1CN(Cc2ccc(OCC(=O)O)cc2)CCO1 (centres undefined)
Second: O=C(COc1cccnc1)N1CCCC(n2cccn2)C1 (centres undefined)
The “Percent Effect” value of the first is higher: 171.8% for the first, -8.892% for the second.

Going from `Cc1ncsc1C(=O)NCCOc1ncc(Cl)cc1Cl` to `CCCOc1ccc(C(=O)N2CC[C@H]3CC[C@@H](C2)N3)cc1Cl`, the “Percent Effect” value falls from 21.09% to -21.75%.

First: Cn1nnc2c1CCN(CC1CC1)C2COCC1CC1.O=C(O)C(F)(F)F (centres undefined)
Second: CCCOC1CCCN(C(=O)c2ccnnc2)C1 (centres undefined)
The “Percent Effect” value of the first is higher: 12.72% for the first, 0.837% for the second.

Compared with `Cc1noc(CCCNS(=O)(=O)N2CCCC2c2ccco2)n1` (centres undefined), `CCc1oc(C(=O)N2CCCC(c3nnn[nH]3)C2)cc1C` (centres undefined) is higher in “Percent Effect” value: -11.05% for the first, -3.531% for the second.

In the case of `CCCOC1CCCN(C(=O)c2cc(CN(CC)CC)c(CC)o2)C1` (centres undefined), the “Percent Effect” value is reported as 92.62%.
